Measurements as given in PubChem BioAssay AID1159580 (chemical genetic matrix, 2015).
Screen size: about 5,500 compounds; about 2,000 (36%) were called active. Not shown: some 18% with an inconclusive outcome. Rule as the data show it: active = normalized growth mostly below about 0.91 (no sharp cut-off); inconclusive = no clear call, values can overlap the other calls; inactive = mostly above about 0.92. This is one part of the list.

Assay: chemical genetic growth profiling, strain panel (AID 1159580);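 also: tested at 20 µM; growth read once vehicle control cultures reached saturation at 30 °C; 1 = growth at the plate median or of vehicle wells; lower values mean less growth of the strain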
Details: growth OD

Measured: normalized growth

CCCC(=O)Nc1ncnc2c1ncn2C1O[C@@H]2COP(=O)(O)O[C@H]2[C@H]1OC(=O)CCC (stereo not given in full)
inactive: S. cerevisiae deletion strains, locus YJR066W, strain TOR1, hits give low values 0.97 | S. cerevisiae deletion strains, locus YKL009W, strain mrt4, hits give low values 1.01 | S. cerevisiae deletion strains, locus YKL068W, hits give low values 1.03 | S. cerevisiae deletion strains, locus YKL085W, strain MDH1 (second series), hits give low values 1.01 | S. cerevisiae deletion strains, locus YKL085W, strain MDH1, hits give low values 1.01 | S. cerevisiae deletion strains, locus YKL160W, strain elf1, hits give low values 0.999 | S. cerevisiae deletion strains, locus YKL190W, strain CNB1, hits give low values 1.01 | S. cerevisiae deletion strains, locus YKR001C, strain vps1, hits give low values 1.04 | S. cerevisiae deletion strains, locus YKR026C, strain gcn3, hits give low values 0.979 | S. cerevisiae deletion strains, locus YKR091W, strain srl3, hits give low values 0.989 | S. cerevisiae deletion strains, locus YLL001W, strain dnm1, hits give low values 0.967 | S. cerevisiae deletion strains, locus YLL026W, hits give low values 0.985 | S. cerevisiae deletion strains, locus YLL041C, strain sdh2, hits give low values 0.98 | S. cerevisiae deletion strains, locus YLR027C, strain aat2, hits give low values 0.999 | S. cerevisiae deletion strains, locus YLR039C, strain RIC1, hits give low values 1.02 | S. cerevisiae deletion strains, locus YLR058C, strain SHM2, hits give low values 1.01 | S. cerevisiae deletion strains, locus YLR102C, strain apc9, hits give low values 1.01 | S. cerevisiae deletion strains, locus YLR113W, strain HOG1, hits give low values 1.01 | S. cerevisiae deletion strains, locus YLR221C, strain rsa3, hits give low values 0.945 | S. cerevisiae deletion strains, locus YLR258W, strain gsy2, hits give low values 0.965 | S. cerevisiae deletion strains, locus YLR262C, strain YPT6 (second series), hits give low values 0.984 | S. cerevisiae deletion strains, locus YLR262C, strain YPT6, hits give low values 1.04 | S. cerevisiae deletion strains, locus YLR268W, strain sec22, hits give low values 1.03 | S. cerevisiae deletion strains, locus YLR320W, strain mms22, hits give low values 0.949 | S. cerevisiae deletion strains, locus YLR330W, strain CHS5, hits give low values 1.01 | S. cerevisiae deletion strains, locus YLR342W, strain FKS1 (second series), hits give low values 1 | S. cerevisiae deletion strains, locus YLR342W, strain FKS1, hits give low values 0.992 | S. cerevisiae deletion strains, locus YLR357W, strain rsc2, hits give low values 1 | S. cerevisiae deletion strains, locus YLR370C, strain arc18, hits give low values 0.952 | S. cerevisiae deletion strains, locus YLR371W, strain rom2, hits give low values 1.02 | S. cerevisiae deletion strains, locus YLR384C, strain iki3, hits give low values 0.976 | S. cerevisiae deletion strains, locus YLR418C, strain cdc73, hits give low values 1.04 | S. cerevisiae deletion strains, locus YML016C, strain PPZ1, hits give low values 1.01 | S. cerevisiae deletion strains, locus YML032C, strain rad52, hits give low values 1.03 | S. cerevisiae deletion strains, locus YML120C, strain ndi1, hits give low values 0.962 | S. cerevisiae deletion strains, locus YML124C, strain tub3, hits give low values 1.01 | S. cerevisiae deletion strains, locus YMR058W, strain fet3, hits give low values 0.986 | S. cerevisiae deletion strains, locus YMR078C, strain ctf18, hits give low values 1.03 | S. cerevisiae deletion strains, locus YMR125W, strain sto1, hits give low values 0.971 | S. cerevisiae deletion strains, locus YMR129W, hits give low values 0.991 | S. cerevisiae deletion strains, locus YMR205C, strain PFK2, hits give low values 0.98 | S. cerevisiae deletion strains, locus YMR223W, strain ubp8, hits give low values 1.03 | S. cerevisiae deletion strains, locus YMR231W, strain pep5, hits give low values 0.988 | S. cerevisiae deletion strains, locus YMR263W, strain SAP30, hits give low values 1 | S. cerevisiae deletion strains, locus YMR307W, strain GAS1, hits give low values 0.995 | S. cerevisiae deletion strains, locus YNL067W, strain RPL9B, hits give low values 1 | S. cerevisiae deletion strains, locus YNL071W, strain lat1, hits give low values 0.987 | S. cerevisiae deletion strains, locus YNL128W, strain TEP1, hits give low values 1.02 | S. cerevisiae deletion strains, locus YNL153C, strain GIM3, hits give low values 1 | S. cerevisiae deletion strains, locus YNL183C, strain NPR1, hits give low values 0.969 | S. cerevisiae deletion strains, locus YNL209W, strain ssb2, hits give low values 0.982 | S. cerevisiae deletion strains, locus YNL233W, strain BNI4, hits give low values 0.999 | S. cerevisiae deletion strains, locus YNL248C, strain rpa49, hits give low values 1.02 | S. cerevisiae deletion strains, locus YNL250W, strain rad50, hits give low values 1.03 | S. cerevisiae deletion strains, locus YNL271C, strain bni1, hits give low values 1.02 | S. cerevisiae deletion strains, locus YNL298W, strain CLA4, hits give low values 1.02 | S. cerevisiae deletion strains, locus YNL307C, strain MCK1, hits give low values 1.03 | S. cerevisiae deletion strains, locus YNL322C, strain KRE1 (second series), hits give low values 0.975 | S. cerevisiae deletion strains, locus YNR049C, strain mso1, hits give low values 0.981 | S. cerevisiae deletion strains, locus YNR052C, strain pop2, hits give low values 1.02 | S. cerevisiae deletion strains, locus YOL006C, strain TOP1, hits give low values 1.03 | S. cerevisiae deletion strains, locus YOL012C, strain htz1 0.919 | S. cerevisiae deletion strains, locus YOL147C, strain pex11, hits give low values 1.02 | S. cerevisiae deletion strains, locus YOR001W, strain rrp6, hits give low values 1.02 | S. cerevisiae deletion strains, locus YOR061W, strain CKA2, hits give low values 1.02 | S. cerevisiae deletion strains, locus YOR069W, strain VPS5, hits give low values 1 | S. cerevisiae deletion strains, locus YOR070C, strain gyp1, hits give low values 0.988 | S. cerevisiae deletion strains, locus YOR080W, strain dia2, hits give low values 0.983 | S. cerevisiae deletion strains, locus YOR083W, strain WHI5, hits give low values 0.986 | S. cerevisiae deletion strains, locus YOR106W, strain vam3, hits give low values 0.982 | S. cerevisiae deletion strains, locus YOR136W, strain idh2, hits give low values 1.02 | S. cerevisiae deletion strains, locus YOR144C, strain elg1, hits give low values 1.02 | S. cerevisiae deletion strains, locus YOR184W, strain ser1, hits give low values 1.02 | S. cerevisiae deletion strains, locus YOR231W, strain MKK1, hits give low values 1.03 | S. cerevisiae deletion strains, locus YOR265W, strain rbl2, hits give low values 0.978 | S. cerevisiae deletion strains, locus YOR270C, strain vph1, hits give low values 0.983 | S. cerevisiae deletion strains, locus YOR290C, strain snf2, hits give low values 0.961 | S. cerevisiae deletion strains, locus YOR316C, strain cot1, hits give low values 1.02 | S. cerevisiae deletion strains, locus YPL051W, strain arl3, hits give low values 0.997 | S. cerevisiae deletion strains, locus YPL078C, strain atp4, hits give low values 0.99 | S. cerevisiae deletion strains, locus YPL106C, strain sse1, hits give low values 0.941 | S. cerevisiae deletion strains, locus YPL240C, strain hsp82, hits give low values 0.994 | S. cerevisiae deletion strains, locus YPL241C, strain CIN2, hits give low values 1.01 | S. cerevisiae deletion strains, locus YPL256C, strain CLN2, hits give low values 1.06 | S. cerevisiae deletion strains, locus YPR119W, strain clb2, hits give low values 1.02 | S. cerevisiae deletion strains, locus YPR141C, strain kar3, hits give low values 1.01 | S. cerevisiae deletion strains, locus YPR163C, strain tif3, hits give low values 1.03 | S. cerevisiae deletion strains, locus YPR167C, strain met16, hits give low values 1.01 | S. cerevisiae deletion strains, strain wtn01, hits give low values 1.02 | S. cerevisiae strains, strain wild type, hits give low values 1.01
